We go through 18 molecules from paper PMC5540273 (PLoS ONE, 2017).

Some test systems named below: PRKX; PRP4; QSK; RAF1; RET; RIOK1; RIOK2; RIOK3; RIPK1.
Common to all, as to settings: concentration: 1 μM, replicates: in singlicate; n = 1
The next test concerns T1, PYK2.
T1 construct: gene PTK2B

SMILES strings stand for the structures.
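Note: KINOMEscan kinase panel screen.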

In the case of `Cc1ccc(Oc2ccc(Nc3ncnc4cc[nH]c34)cc2C)cn1`, the “%Inh” value in the test on PRKX is 2%; with PRP4, 46%; with PYK2, 9%; with QSK, 13%; with RAF1, 5%; in the test on RET it was 8%. The “%Inh” value with RIOK1 was 100%; with RIOK2, 0%; in the test on RIOK3, 24%; in the test with RIPK1, 0%.
Regarding `COc1cc2ncn(-c3cc(OCCCc4ccccc4)c(C(N)=O)s3)c2cc1OC` [GSK205189], the “%Inh” value in the test on PRKX worked out at 3%; with PRP4, 0%; with PYK2 it was 5%; with QSK, 0%; in the test on RAF1, 0%; in the test with RET, 0%. Also, the “%Inh” value in the test on RIOK1 turned out to be 26%; with RIOK2, 0%; with RIOK3, 12%; in the test on RIPK1, 0%.
`CN1C(=O)C(Nc2cc(Cl)c(O)c(Cl)c2)=C(c2ccc(Cl)cc2)C1=O` [SB-404321]: the “%Inh” value with PRKX came out at 0%; in the test on PRP4 it was 17%; with PYK2 it was 1%; in the test on QSK, 0%; with RAF1 it was 10%; in the test on RET it was 0%. For the same molecule, the “%Inh” value in the test on RIOK1, in the test with RIOK2, in the test on RIOK3 and with RIPK1 was 0% throughout.
On to `O=c1cc(N2CCOCC2)nc2n(Cc3ccc(F)c(Cl)c3)ccn12` [GSK2297099], for which the “%Inh” value was found to be 20% in the test with PRKX; 17% in the test on PRP4; 0% in the test with PYK2; 2% in the test with QSK; 54% in the test with RAF1; 0% in the test on RET. For the same molecule, the “%Inh” value in the test with RIOK1 is listed as 5%; with RIOK2, 18%; in the test with RIOK3 it was 14%; in the test with RIPK1 it was 1%.
On to `OCCCNc1nccc(-c2c(-c3cccc(C(F)(F)F)c3)nn3cc(C(F)(F)F)ccc23)n1` [GW630813], for which the “%Inh” value in the test on PRKX stood at 0%; with PRP4 it was 17%; with PYK2 it was 5%; in the test on QSK, 0%; with RAF1, 0%; with RET it was 11%. Besides, the “%Inh” value is on record as 38% with RIOK1, 0% in the test with RIOK2, 14% in the test with RIOK3 and 0% in the test with RIPK1.
With `CCC(=O)c1c(-c2ccccc2)c2cc(Cl)ccc2c(=O)n1Cc1cc(S(C)(=O)=O)n(CCC(C)(C)O)n1`, the “%Inh” value is 30% in the test with PRKX; 0% in the test with PRP4; 0% with PYK2; 8% in the test with QSK; 14% with RAF1; 14% with RET. In addition, the “%Inh” value in the test with RIOK1 is listed as 8%; in the test with RIOK2 it was 42%; in the test with RIOK3, 0%; in the test on RIPK1, 20%.
With `COc1ccc(Nc2nccc(N3CCC(NS(=O)(=O)c4ccc(NC(C)=O)cc4)C3)n2)cc1` (stereo not drawn) [GSK1379729], the “%Inh” value in the test on PRKX is 2%; with PRP4 it was 14%; in the test on PYK2 it was 0%; with QSK it was 11%; in the test with RAF1, 18%; in the test on RET, 28%. Besides, the “%Inh” value is recorded as 38% in the test on RIOK1, 9% in the test on RIOK2, 29% in the test with RIOK3 and 28% in the test on RIPK1.
Regarding `CCC(=O)c1c(-c2ccccc2)c2cc(Cl)ccc2c(=O)n1Cc1cc(C(=O)NC2CC2)n(C)n1`, the “%Inh” value in the test on PRKX is reported as 0%; in the test with PRP4, 0%; with PYK2, 0%; with QSK, 0%; in the test with RAF1, 40%; in the test with RET, 0%. For the same molecule, the “%Inh” value with RIOK1 turned out to be 0%; in the test on RIOK2, 17%; in the test on RIOK3, 10%; in the test on RIPK1, 0%.
Take `COc1cc2nccc(Nc3cccc(Oc4ccccc4)c3)c2cc1OC.Cl` [GW284543]: the “%Inh” value with PRKX was 22%; with PRP4, 19%; in the test with PYK2 it was 0%; in the test with QSK it was 5%; in the test on RAF1 it was 5%; in the test on RET, 25%. The “%Inh” value in the test with RIOK1 is recorded as 21%; with RIOK2 it was 0%; with RIOK3 it was 4%; with RIPK1, 0%.
`Cl.NS(=O)(=O)c1cccc(Nc2cc(-c3ccc(F)cc3)n[nH]2)c1` [GW824645]: the “%Inh” value with PRKX was found to be 0%; in the test with PRP4 it was 0%; with PYK2, 0%; with QSK, 0%; in the test with RAF1 it was 10%; in the test with RET, 0%. Besides, the “%Inh” value with RIOK1 stood at 0%; in the test on RIOK2, 0%; with RIOK3, 11%; in the test with RIPK1 it was 0%.
As to `O=C(Nc1n[nH]c2nc(-c3ccccc3)c(Br)cc12)C1CC1` [SB-708998], the “%Inh” value turned out to be 0% in the test with PRKX; 3% with PRP4; 0% in the test on PYK2; 0% in the test with QSK; 14% with RAF1; 74% with RET. Also, the “%Inh” value is reported as 35% with RIOK1, 17% with RIOK2, 24% with RIOK3 and 48% in the test with RIPK1.
For the molecule `COc1ccc(-n2cnc3c(N)ncnc32)cc1` [SKF-97236], the “%Inh” value is 15% with PRKX; 0% in the test on PRP4; 0% with PYK2; 0% in the test with QSK; 0% in the test with RAF1; 34% in the test on RET. For the same molecule, the “%Inh” value was 14% in the test with RIOK1, 28% in the test on RIOK2, 0% in the test with RIOK3 and 0% with RIPK1.
In the case of `CCCC(=O)Nc1n[nH]c2ncc(-c3cccc4ccccc34)cc12` [SB-642057], the “%Inh” value with PRKX was 12%; with PRP4, 26%; in the test on PYK2 it was 0%; in the test on QSK it was 13%; in the test on RAF1, 9%; in the test on RET, 33%. The “%Inh” value in the test with RIOK1 is recorded as 19%; in the test with RIOK2, 0%; with RIOK3, 0%; in the test on RIPK1, 0%.
For the molecule `O=C(Nc1n[nH]c2cc(-c3ccccc3F)ccc12)C1CC1` [SB-733371], the “%Inh” value with PRKX was found to be 0%; in the test on PRP4, 7%; with PYK2, 15%; in the test on QSK, 6%; in the test with RAF1, 35%; in the test with RET, 0%. Also, the “%Inh” value was determined as 50% with RIOK1, 0% in the test with RIOK2, 63% in the test with RIOK3 and 78% in the test with RIPK1.
As to `Nc1n[nH]c2nnc(-c3ccccc3)c(-c3ccccc3)c12` [GW554060], the “%Inh” value in the test on PRKX is given as 18%; with PRP4, 8%; in the test with PYK2, 0%; in the test with QSK, 0%; in the test with RAF1 it was 18%; in the test with RET, 0%. Also, the “%Inh” value is reported as 32% with RIOK1, 13% in the test with RIOK2, 0% in the test on RIOK3 and 0% in the test with RIPK1.
Regarding `O=C(Nc1ccc2c(c1)OCO2)NC1CCN(c2ccnc(NCc3ccc(F)cc3)n2)CC1` [GSK1379859], the “%Inh” value in the test with PRKX worked out at 3%; with PRP4 it was 0%; in the test with PYK2, 0%; with QSK, 0%; with RAF1, 3%; in the test on RET, 21%. Also, the “%Inh” value turned out to be 33% in the test on RIOK1, 0% with RIOK2, 30% in the test on RIOK3 and 17% in the test with RIPK1.
With `COc1cc(Nc2nccc(N3CCC(NC(=O)C(C)c4ccc(Cl)cc4)C3)n2)cc(OC)c1OC` (stereo not drawn) [GSK1379757], the “%Inh” value is 5% in the test on PRKX; 23% in the test with PRP4; 10% in the test with PYK2; 2% in the test on QSK; 10% with RAF1; 7% in the test on RET. The “%Inh” value with RIOK1 is listed as 58%; in the test on RIOK2, 0%; in the test with RIOK3, 54%; in the test with RIPK1, 20%.
As to `COC(=O)c1c(-c2ccccc2)c2cc(C)ccc2c(=O)n1Cc1ccccc1`, the “%Inh” value in the test on PRKX amounted to 0%; in the test on PRP4, 4%; in the test with PYK2 it was 0%; with QSK, 0%; with RAF1, 66%; with RET, 13%. The “%Inh” value with RIOK1 is 3%; in the test on RIOK2, 0%; in the test with RIOK3 it was 0%; in the test with RIPK1, 0%.
